The values that follow come from PubChem BioAssay (NCI).

Test systems include SK-MEL-2 melanoma; EKVX NSCLC; SN12C renal; UO-31 renal; TK-10 renal; ACHN renal; CAKI-1 renal; A498 renal; CCRF-CEM leukemia.
Test in all cases: NCI-60 one-dose screen, 48 h (100 = growth as untreated, 0 = no growth, -100 = all killed)

The panel holds about 83,000 compounds, 20% with a hit somewhere; the sample as a whole holds those more often.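 Percent growth is the endpoint: 0 to 100 indicates growth inhibition (40 means 60% inhibition), 0 means no net growth, and negative values indicate cell death.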 A number with no mark means an inactive call. The source made the active and inactive calls. The calls were made as follows: active = growth percent below 10; inactive = the rest.

Regarding `Cc1ccc(Cl)cc1NC(=O)N/C(N)=N/c1nc2ccccc2s1`, the growth in the assay on SK-MEL-2 melanoma (10 µM unless noted) was -20.6% (active); in the assay on EKVX NSCLC (10 µM unless noted) it was 15.8%; in the assay on SN12C renal (10 µM unless noted) it was -40% (active); in the assay on UO-31 renal (10 µM unless noted) it was -13% (active); in the assay on TK-10 renal (10 µM unless noted), 14.7%; in the assay on ACHN renal (10 µM unless noted), -50.3% (active). The results for the growth in the assay with CAKI-1 renal (10 µM unless noted), with A498 renal (10 µM unless noted) and with CCRF-CEM leukemia (10 µM unless noted) were -2.72% (active), 5.76% (active) and -6.91% (active), respectively.
Consider `CC/C(=C(/c1ccc(O)cc1)c1ccc(OCCN(C)C(=O)CCOCCNC(=O)Cc2ccc3c(c2)CN([C@@H]2CCC(=O)NC2=O)C3=O)cc1)c1ccccc1`, for which the growth was 101% with SK-MEL-2 melanoma (1 µM); 74.7% in the assay with SK-MEL-2 melanoma (10 µM); 102% in the assay on EKVX NSCLC (1 µM); 97.8% with EKVX NSCLC (10 µM); 89% in the assay on SN12C renal (1 µM); 78% with SN12C renal (10 µM). The growth in the assay on UO-31 renal (1 µM) is 92%; with UO-31 renal (10 µM), 86.8%; in the assay on TK-10 renal (1 µM) it was 94%; in the assay on TK-10 renal (10 µM), 93.5%; with ACHN renal (1 µM), 103%; with ACHN renal (10 µM) it was 101%. Also, the growth in the assay with A498 renal (1 µM) was 127%; in the assay on A498 renal (10 µM) it was 97.7%; in the assay on CCRF-CEM leukemia (1 µM), 3.79% (active); with CCRF-CEM leukemia (10 µM), 22.9%.
Regarding `CCC(=O)c1c2c(c3ccc4c5ccccc5ccc4n13)C(=O)c1ccccc1C2=O`, the growth in the assay on SK-MEL-2 melanoma (10 µM unless noted) is 89.2%; in the assay with EKVX NSCLC (10 µM unless noted), 71.2%; with SN12C renal (10 µM unless noted), 85.6%; in the assay with UO-31 renal (10 µM unless noted) it was 59.8%; in the assay on TK-10 renal (10 µM unless noted), 122%; with ACHN renal (10 µM unless noted), 83.3%. Also, the growth in the assay on CAKI-1 renal (10 µM unless noted) was 84%; in the assay with A498 renal (10 µM unless noted), 215%; in the assay with CCRF-CEM leukemia (10 µM unless noted), 100%.
As to `COc1ccc(C(=O)c2c(N)c(C#N)cn2-c2ccc([N+](=O)[O-])cc2)cc1`, the growth was 108% in the assay on SK-MEL-2 melanoma (10 µM unless noted); 93.6% in the assay with EKVX NSCLC (10 µM unless noted); 101% in the assay with SN12C renal (10 µM unless noted); 90.1% with UO-31 renal (10 µM unless noted); 117% in the assay on TK-10 renal (10 µM unless noted); 106% with ACHN renal (10 µM unless noted). Besides, the growth in the assay on CAKI-1 renal (10 µM unless noted) was 85.4%; in the assay with A498 renal (10 µM unless noted) it was 126%; in the assay on CCRF-CEM leukemia (10 µM unless noted), 112%.
Turning to `O=C(N/N=C/c1ccsc1)c1[nH]c2ccc(Br)cc2c1-c1ccccc1`, the growth with SK-MEL-2 melanoma (10 µM unless noted) is -82.8% (active); with EKVX NSCLC (10 µM unless noted), -26.3% (active); with SN12C renal (10 µM unless noted) it was -87.5% (active); with UO-31 renal (10 µM unless noted), -49.4% (active); with TK-10 renal (10 µM unless noted), -13.3% (active); in the assay with ACHN renal (10 µM unless noted) it was -28% (active). Moreover, the growth in the assay on CAKI-1 renal (10 µM unless noted) is -21.8% (active); in the assay on A498 renal (10 µM unless noted) it was -48.1% (active); with CCRF-CEM leukemia (10 µM unless noted), 6.69% (active).
With `CCc1ccc(SC2c3cc(OC)ccc3Oc3nc(N)c(C#N)c(N)c32)cc1` (centres undefined), the growth in the assay with SK-MEL-2 melanoma (10 µM unless noted) is -88.8% (active); in the assay with EKVX NSCLC (10 µM unless noted), -76.2% (active); with SN12C renal (10 µM unless noted), 1.31% (active); with UO-31 renal (10 µM unless noted) it was 4.16% (active); in the assay with TK-10 renal (10 µM unless noted), -50.1% (active); in the assay on ACHN renal (10 µM unless noted) it was 3.73% (active). For the same compound, the growth in the assay with CAKI-1 renal (10 µM unless noted) was -56.5% (active); in the assay with A498 renal (10 µM unless noted), -87.9% (active); in the assay with CCRF-CEM leukemia (10 µM unless noted), 1.76% (active).
Take `COc1ccc(C(=O)/C=C/c2ccc3c(c2)OCCO3)cc1S(N)(=O)=O`: the growth is 114% in the assay with SK-MEL-2 melanoma (10 µM unless noted); 84.8% with EKVX NSCLC (10 µM unless noted); 68.6% in the assay with SN12C renal (10 µM unless noted); 48.5% in the assay with UO-31 renal (10 µM unless noted); 95.6% with TK-10 renal (10 µM unless noted); 69.6% in the assay on ACHN renal (10 µM unless noted). The growth is 85.6% with CAKI-1 renal (10 µM unless noted), 109% in the assay with A498 renal (10 µM unless noted) and 91% in the assay on CCRF-CEM leukemia (10 µM unless noted).
`COc1ccc2c(c1)C(Sc1ccc(F)cc1)c1c(nc(N)c(C#N)c1N)O2` (centres undefined): the growth is 97% in the assay on SK-MEL-2 melanoma (10 µM unless noted); 87.1% in the assay on EKVX NSCLC (10 µM unless noted); 78.5% with SN12C renal (10 µM unless noted); 39.8% in the assay on UO-31 renal (10 µM unless noted); 103% in the assay with TK-10 renal (10 µM unless noted); 86.6% with ACHN renal (10 µM unless noted). For the same compound, the figures for the growth in the assay with CAKI-1 renal (10 µM unless noted), in the assay with A498 renal (10 µM unless noted) and in the assay on CCRF-CEM leukemia (10 µM unless noted) were 84.9%, 101% and 1.67% (active), respectively.
With `Cn1cc(-c2cc3nc(-c4cn(C)c5ncc(Br)cc45)cc(N)n3n2)c2cc(F)ccc21`, the growth in the assay on SK-MEL-2 melanoma (10 µM unless noted) is 88.8%; with EKVX NSCLC (10 µM unless noted), 49%; with SN12C renal (10 µM unless noted) it was 26.4%; in the assay with UO-31 renal (10 µM unless noted) it was 20.3%; with TK-10 renal (10 µM unless noted) it was 16%; in the assay with ACHN renal (10 µM unless noted), -7.44% (active). Moreover, the growth is -3.51% (active) with CAKI-1 renal (10 µM unless noted), 125% with A498 renal (10 µM unless noted) and 5.26% (active) with CCRF-CEM leukemia (10 µM unless noted).
`O=CNc1cccc(-n2cnc3cc(-c4ccc(O)cc4)ccc32)c1`: the growth was 79.2% in the assay with SK-MEL-2 melanoma (10 µM unless noted); 71.5% in the assay with EKVX NSCLC (10 µM unless noted); 22.9% in the assay on SN12C renal (10 µM unless noted); 10.3% in the assay on UO-31 renal (10 µM unless noted); 79.3% in the assay with TK-10 renal (10 µM unless noted); 16.9% in the assay with ACHN renal (10 µM unless noted). Moreover, the growth was 42.2% with CAKI-1 renal (10 µM unless noted), 147% in the assay with A498 renal (10 µM unless noted) and 23% in the assay on CCRF-CEM leukemia (10 µM unless noted).
Take `CC/C(=C(/c1ccc(O)cc1)c1ccc(OCCN(C)C(=O)COCCOCCNC(=O)c2ccc3c(c2)CN([C@@H]2CCC(=O)NC2=O)C3=O)cc1)c1ccccc1`: the growth with SK-MEL-2 melanoma (1 µM) is 101%; in the assay with SK-MEL-2 melanoma (10 µM), 93.5%; with EKVX NSCLC (1 µM), 99.1%; in the assay on EKVX NSCLC (10 µM), 93.4%; in the assay with SN12C renal (1 µM), 96%; with SN12C renal (10 µM), 85%. Moreover, the growth is 87.2% in the assay on UO-31 renal (1 µM); 87.7% with UO-31 renal (10 µM); 99.1% in the assay on TK-10 renal (1 µM); 91.2% with TK-10 renal (10 µM); 104% in the assay on ACHN renal (1 µM); 101% in the assay with ACHN renal (10 µM). Moreover, the growth was 99.3% in the assay on CAKI-1 renal (1 µM); 95.5% with CAKI-1 renal (10 µM); 114% in the assay with A498 renal (1 µM); 110% with A498 renal (10 µM); 9.04% (active) in the assay with CCRF-CEM leukemia (1 µM); 12.9% in the assay with CCRF-CEM leukemia (10 µM).
For the compound `CCCCN1C(=O)/C(=C\C(=O)c2cc3ccccc3oc2=O)c2ccccc21`, the growth was 79.8% in the assay with SK-MEL-2 melanoma (10 µM unless noted); 84.5% in the assay on EKVX NSCLC (10 µM unless noted); 56.2% with SN12C renal (10 µM unless noted); 32.1% in the assay on UO-31 renal (10 µM unless noted); 57.7% in the assay on TK-10 renal (10 µM unless noted); 0.901% (active) in the assay on ACHN renal (10 µM unless noted). The growth is 70.8% in the assay with CAKI-1 renal (10 µM unless noted), 161% in the assay on A498 renal (10 µM unless noted) and 25.5% in the assay on CCRF-CEM leukemia (10 µM unless noted).
